Source: PubChem BioAssay (Tox21)
Values joined by “and” are separate entries in the source; they are usually repeats but may differ in a detail not shown here. Equal entries are not always repeated. Records with an inconclusive call do not appear. Entries that show only a call come without a potency. More than one record can exist for a structure, and the calls need not agree. Active and inactive are the calls of the source. Unless noted, the call rests on the fitted dose curve; in most records, active means well fitted curve in the direction sought with a large enough effect in the repeat runs; inconclusive means weak or mixed curves; inactive means no such curve, though single readings can be large; an effect the other way counts as inactive or inconclusive.

Experiments:
[1] = Human pregnane X receptor (PXR) small molecule agonists, qHTS cell viability counter screen (AID 1346977); further: nearly all actives have a fitted effect of over 50% in size; further: potency means the concentration at half of the fitted maximal effect
Outline: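 Same-well viability read: CellTiter-Fluor added after 23 hr compound exposure, fluorescence measured 1 hr later. Cells were PXR-Luc HepG2 seeded at 2,000/well in 5% charcoal-stripped FBS medium, rested 5 hr before dosing at 37 C.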

[2] = Caspase-3/7 induction in HepG2 cells by small molecules, qHTS assay (AID 1346978); further: nearly all actives have a fitted effect of over 15% in size
Outline: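 Caspase-3/7 induction was measured by Caspase-Glo 3/7 luminescence (30 min, room temperature) after a 17 hr compound exposure of wild-type HepG2 cells seeded at 2,000 per well and pre-incubated 5 hr.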

[3] = Caspase-3/7 induction in CHO-K1 cells by small molecules, qHTS cell viability counter screen (AID 1346979); further: nearly all actives have a fitted effect of over 35% in size; further: potency means the concentration at half of the fitted maximal effect
Outline: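 Cytotoxicity counter screen: CellTiter-Fluor added to compound-treated wild-type CHO-K1 cells at 16 h (37C, 5% CO2), fluorescence measured 1 h later; same wells as caspase-3/7 measurement.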

[4] = Caspase-3/7 induction in CHO-K1 cells by small molecules, qHTS assay (AID 1346980); further: nearly all actives have a fitted effect of over 15% in size
Outline: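 Luminescent Caspase-Glo 3/7 read (30min, room temperature) quantified apoptosis induction. Cells were wild-type CHO-K1, treated with compound for 17hr at 37 C and 5% CO2.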

[5] = target: Nuclear receptor subfamily 1 group I member 2 (Homo sapiens) (UniProt O75469); assay: Human pregnane X receptor (PXR) small molecule agonists, qHTS assay (AID 1346982); further: nearly all actives have a fitted effect of over 35% in size; further: potency means the concentration at half of the fitted maximal effect
Sequence of Nuclear receptor subfamily 1 group I member 2 (Homo sapiens) (O75469 whole entry, looked up): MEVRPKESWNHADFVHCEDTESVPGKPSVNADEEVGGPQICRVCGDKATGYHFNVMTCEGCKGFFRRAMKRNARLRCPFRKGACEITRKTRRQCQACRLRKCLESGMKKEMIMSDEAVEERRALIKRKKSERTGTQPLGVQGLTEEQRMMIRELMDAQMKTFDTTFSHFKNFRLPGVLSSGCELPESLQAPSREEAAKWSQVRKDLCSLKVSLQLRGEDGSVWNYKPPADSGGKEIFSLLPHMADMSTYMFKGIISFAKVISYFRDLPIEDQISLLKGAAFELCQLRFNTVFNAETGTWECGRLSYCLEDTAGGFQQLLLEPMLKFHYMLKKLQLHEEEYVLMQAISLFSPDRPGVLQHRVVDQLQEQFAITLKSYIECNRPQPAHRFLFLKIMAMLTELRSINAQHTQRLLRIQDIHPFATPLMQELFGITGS
Outline: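 Luminescence (ONE-Glo, 30 min RT) after 24 hr compound exposure of PXR-Luc HepG2 cells; cells rested 5 hr post-plating in 5% charcoal-stripped FBS medium.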

[6] = target: Nuclear receptor subfamily 1 group I member 2 (Homo sapiens) (UniProt O75469); assay: Human pregnane X receptor (PXR) activation by small molecules, qHTS assay (AID 1346985); further: nearly all actives have a fitted effect of over 40% in size
Outline: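 DPX-2 cells (HepG2 co-transfected with a PXR response element and a CYP3A4-promoter luciferase construct) were seeded at 2,000 per well, rested 5 hr at 37C, then exposed to DMSO-dissolved compounds for 24 hr. Activation was read as luciferase luminescence.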

[7] = target: Cytochrome P450 2D6 (Homo sapiens) (UniProt P10635); assay: Cytochrome P450 Family 2 Subfamily D Member 6 (CYP2D6) small molecule antagonists: luciferase reporter qHTS assay (AID 1671196); further: nearly all actives have a fitted effect of over 50% in size; further: potency means the concentration at half of the fitted maximal effect; on activity change, negative = inhibition: series mostly up to about 120 µM
Sequence of Cytochrome P450 2D6 (Homo sapiens) (P10635 whole entry, looked up): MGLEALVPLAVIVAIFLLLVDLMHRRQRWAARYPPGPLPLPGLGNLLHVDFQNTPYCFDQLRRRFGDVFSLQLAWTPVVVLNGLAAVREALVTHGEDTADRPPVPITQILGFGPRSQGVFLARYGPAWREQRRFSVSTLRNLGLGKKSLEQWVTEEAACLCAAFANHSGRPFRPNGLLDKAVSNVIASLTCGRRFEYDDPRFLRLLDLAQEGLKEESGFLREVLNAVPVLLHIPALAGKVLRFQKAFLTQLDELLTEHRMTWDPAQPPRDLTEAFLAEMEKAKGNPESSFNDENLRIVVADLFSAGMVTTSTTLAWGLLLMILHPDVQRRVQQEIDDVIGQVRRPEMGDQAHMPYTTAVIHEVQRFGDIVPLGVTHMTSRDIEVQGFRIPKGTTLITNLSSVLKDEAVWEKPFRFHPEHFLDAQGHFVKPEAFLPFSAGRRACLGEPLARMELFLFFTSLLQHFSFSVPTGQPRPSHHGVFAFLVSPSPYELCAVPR
Outline: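 Inhibition of CYP2D6 was gauged by loss of luminescence, since light produced tracks the luciferin generated from a proluciferin substrate. A 10 min room-temperature preincubation preceded 1 h NADPH-supported turnover.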

[8] = target: Cytochrome P450 2C19 (Homo sapiens) (UniProt P33261); assay: Cytochrome P450 Family 2 Subfamily C Member 19 (CYP2C19) small molecule antagonists: luciferase reporter qHTS assay (AID 1671197); further: nearly all actives have a fitted effect of over 65% in size; further: potency means the concentration at half of the fitted maximal effect; on activity change, negative = inhibition: series mostly up to about 120 µM
Sequence of Cytochrome P450 2C19 (Homo sapiens) (P33261 whole entry, looked up): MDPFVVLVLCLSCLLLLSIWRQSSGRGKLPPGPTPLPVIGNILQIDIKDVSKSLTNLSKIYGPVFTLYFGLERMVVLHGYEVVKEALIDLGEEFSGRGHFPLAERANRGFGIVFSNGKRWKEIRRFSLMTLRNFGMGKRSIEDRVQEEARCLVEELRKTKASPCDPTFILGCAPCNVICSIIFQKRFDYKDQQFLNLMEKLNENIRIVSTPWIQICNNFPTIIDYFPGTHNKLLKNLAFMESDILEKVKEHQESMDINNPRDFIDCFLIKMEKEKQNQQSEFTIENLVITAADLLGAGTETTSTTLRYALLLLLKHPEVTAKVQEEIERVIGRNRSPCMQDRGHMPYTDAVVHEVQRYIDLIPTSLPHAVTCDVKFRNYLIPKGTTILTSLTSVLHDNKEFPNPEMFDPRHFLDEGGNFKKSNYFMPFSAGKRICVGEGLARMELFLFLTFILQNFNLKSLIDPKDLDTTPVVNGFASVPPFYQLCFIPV
Outline: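 Luminescent readout of CYP2C19 activity: luciferin product detected 20 min after adding detection reagent. Before that, compound and enzyme-substrate mix preincubated 10 min at room temperature; NADPH-regenerating system started a 1 h, 37C reaction. Ketoconazole as positive control.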

[9] = target: Cytochrome P450 2C9 (Homo sapiens) (UniProt P11712); assay: Cytochrome P450 Family 2 Subfamily C Member 9 (CYP2C9) small molecule antagonists: luciferase reporter qHTS assay (AID 1671198); further: nearly all actives have a fitted effect of over 50% in size; further: potency means the concentration at half of the fitted maximal effect; on activity change, negative = inhibition: series mostly up to about 120 µM
Sequence of Cytochrome P450 2C9 (Homo sapiens) (P11712 whole entry, looked up): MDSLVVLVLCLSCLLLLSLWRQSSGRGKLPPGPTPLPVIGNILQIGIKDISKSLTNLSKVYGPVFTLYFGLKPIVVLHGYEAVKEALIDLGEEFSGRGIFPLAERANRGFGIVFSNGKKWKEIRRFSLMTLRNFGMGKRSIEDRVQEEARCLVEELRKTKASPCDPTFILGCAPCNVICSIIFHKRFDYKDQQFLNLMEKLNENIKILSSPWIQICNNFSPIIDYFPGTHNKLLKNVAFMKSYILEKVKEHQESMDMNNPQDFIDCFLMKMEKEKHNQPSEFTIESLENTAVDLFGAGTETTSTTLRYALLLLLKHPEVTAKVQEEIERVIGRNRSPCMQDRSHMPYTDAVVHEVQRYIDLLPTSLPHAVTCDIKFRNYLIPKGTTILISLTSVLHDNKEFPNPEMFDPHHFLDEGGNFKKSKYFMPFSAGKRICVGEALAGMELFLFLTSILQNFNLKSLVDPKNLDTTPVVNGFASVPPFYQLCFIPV
Outline: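 Enzyme-substrate mix preincubated with compound 10 min at room temperature; reaction started with NADPH regeneration solution, 1 h 37C. Luminescent luciferin product read after 20 min detection reagent.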

[10] = target: Cytochrome P450 1A2 (Homo sapiens) (UniProt P05177); assay: Cytochrome P450 Family 1 Subfamily A Member 2 (CYP1A2) small molecule antagonists: luciferase reporter qHTS assay (AID 1671199); further: nearly all actives have a fitted effect of over 50% in size; further: potency means the concentration at half of the fitted maximal effect; on activity change, negative = inhibition: series mostly up to about 120 µM
Sequence of Cytochrome P450 1A2 (Homo sapiens) (P05177 whole entry, looked up): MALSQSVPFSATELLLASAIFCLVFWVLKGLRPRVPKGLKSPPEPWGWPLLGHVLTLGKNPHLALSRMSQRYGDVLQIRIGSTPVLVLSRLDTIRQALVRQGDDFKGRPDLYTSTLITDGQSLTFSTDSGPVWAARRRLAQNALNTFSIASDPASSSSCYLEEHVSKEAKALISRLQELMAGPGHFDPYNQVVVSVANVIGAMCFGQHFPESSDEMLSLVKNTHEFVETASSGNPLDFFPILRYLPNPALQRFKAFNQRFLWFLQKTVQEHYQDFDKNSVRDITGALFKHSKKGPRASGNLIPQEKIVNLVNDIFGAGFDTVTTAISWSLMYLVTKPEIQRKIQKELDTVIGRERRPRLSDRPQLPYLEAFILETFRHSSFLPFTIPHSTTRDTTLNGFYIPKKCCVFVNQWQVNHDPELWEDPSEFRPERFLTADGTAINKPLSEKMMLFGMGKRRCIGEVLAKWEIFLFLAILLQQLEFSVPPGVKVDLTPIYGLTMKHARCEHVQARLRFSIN
Outline: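 Signal from luciferin formed by CYP1A2 from a proluciferin substrate is read as luminescence, expressed in relative luminescence units. Compounds sit with enzyme 10 min, NADPH-driven reaction runs 1 h, all at room temperature.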

[11] = target: Voltage-gated inwardly rectifying potassium channel KCNH2 (Homo sapiens) (UniProt Q12809); assay: Human Ether-a-go-go-Related Gene (hERG) channel small molecule antagonists: fluorescence cell-based qHTS assay (AID 1671200)
Sequence of Voltage-gated inwardly rectifying potassium channel KCNH2 (Homo sapiens) (Q12809 whole entry, looked up): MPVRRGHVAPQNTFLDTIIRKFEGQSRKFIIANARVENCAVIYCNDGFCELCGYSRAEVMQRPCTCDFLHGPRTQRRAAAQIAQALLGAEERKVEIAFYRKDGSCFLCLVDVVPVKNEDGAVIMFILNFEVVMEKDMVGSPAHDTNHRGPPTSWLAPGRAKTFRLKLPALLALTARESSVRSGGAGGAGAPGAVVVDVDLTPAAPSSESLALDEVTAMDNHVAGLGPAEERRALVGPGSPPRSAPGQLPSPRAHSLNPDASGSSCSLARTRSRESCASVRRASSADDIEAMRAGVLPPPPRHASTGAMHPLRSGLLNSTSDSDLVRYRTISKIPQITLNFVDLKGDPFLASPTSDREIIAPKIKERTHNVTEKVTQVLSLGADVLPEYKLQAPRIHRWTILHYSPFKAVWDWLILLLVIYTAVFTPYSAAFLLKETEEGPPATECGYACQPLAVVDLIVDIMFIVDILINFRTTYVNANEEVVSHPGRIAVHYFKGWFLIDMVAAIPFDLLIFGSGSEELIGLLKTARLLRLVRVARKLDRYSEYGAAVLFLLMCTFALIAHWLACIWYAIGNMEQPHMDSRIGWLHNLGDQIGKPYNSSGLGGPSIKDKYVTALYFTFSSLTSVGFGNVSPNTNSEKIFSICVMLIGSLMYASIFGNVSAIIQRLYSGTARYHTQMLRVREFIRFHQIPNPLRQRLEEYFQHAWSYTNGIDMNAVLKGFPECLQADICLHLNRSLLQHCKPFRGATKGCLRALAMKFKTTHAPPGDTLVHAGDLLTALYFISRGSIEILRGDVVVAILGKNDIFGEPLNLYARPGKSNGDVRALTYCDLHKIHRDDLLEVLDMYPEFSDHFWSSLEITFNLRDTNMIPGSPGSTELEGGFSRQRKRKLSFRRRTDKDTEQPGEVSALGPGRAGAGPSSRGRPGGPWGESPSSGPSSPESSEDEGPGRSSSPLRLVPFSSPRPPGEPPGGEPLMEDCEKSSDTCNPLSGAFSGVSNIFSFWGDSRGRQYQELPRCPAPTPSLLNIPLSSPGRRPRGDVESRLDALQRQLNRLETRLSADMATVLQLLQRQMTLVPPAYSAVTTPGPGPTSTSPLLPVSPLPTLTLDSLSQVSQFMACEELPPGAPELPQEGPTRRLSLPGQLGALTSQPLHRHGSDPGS
Outline: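 Thallium flux as potassium surrogate: FluxOR II dye loaded 1 h at room temperature into hERG-expressing U2OS cells, then stimulus buffer added after 10 min. Kinetic 480 nm excitation/540 nm emission read, 2 min.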

[12] = target: Cytochrome P450 3A4 (Homo sapiens) (UniProt P08684); assay: Cytochrome P450 Family 3 Subfamily A Member 4 (CYP3A4) small molecule antagonists: luciferase reporter qHTS assay (AID 1671201)
Sequence of Cytochrome P450 3A4 (Homo sapiens) (P08684 whole entry, looked up): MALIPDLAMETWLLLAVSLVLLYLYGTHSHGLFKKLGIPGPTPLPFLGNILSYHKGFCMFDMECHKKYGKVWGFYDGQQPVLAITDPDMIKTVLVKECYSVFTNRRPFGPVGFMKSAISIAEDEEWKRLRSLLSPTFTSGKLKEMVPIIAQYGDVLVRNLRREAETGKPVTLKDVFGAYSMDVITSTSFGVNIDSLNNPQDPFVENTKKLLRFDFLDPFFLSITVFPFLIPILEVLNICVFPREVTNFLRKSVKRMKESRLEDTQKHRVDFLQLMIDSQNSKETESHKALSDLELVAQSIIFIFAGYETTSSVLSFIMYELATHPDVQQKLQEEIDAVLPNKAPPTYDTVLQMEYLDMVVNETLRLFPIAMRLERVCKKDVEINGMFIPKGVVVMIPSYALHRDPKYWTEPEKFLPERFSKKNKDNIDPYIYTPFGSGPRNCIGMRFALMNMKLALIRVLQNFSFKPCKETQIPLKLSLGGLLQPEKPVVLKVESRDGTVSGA
Outline: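 Recombinant human CYP3A4 converts a proluciferin substrate to luciferin over 1 h at room temperature after NADPH regeneration solution is added (compound preincubated 10 min); detection reagent stops reaction, luminescence read 20 min later as relative units.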

[13] = target: Thyrotropin-releasing hormone receptor (Homo sapiens) (UniProt P34981); assay: qHTS assay to identify small molecule agonists of the thyrotropin-releasing hormone receptor (TRHR) signaling pathway (AID 1346891; calls by dose curve; further: series mostly up to about 58 µM)
Sequence of Thyrotropin-releasing hormone receptor (Homo sapiens) (P34981 whole entry, looked up): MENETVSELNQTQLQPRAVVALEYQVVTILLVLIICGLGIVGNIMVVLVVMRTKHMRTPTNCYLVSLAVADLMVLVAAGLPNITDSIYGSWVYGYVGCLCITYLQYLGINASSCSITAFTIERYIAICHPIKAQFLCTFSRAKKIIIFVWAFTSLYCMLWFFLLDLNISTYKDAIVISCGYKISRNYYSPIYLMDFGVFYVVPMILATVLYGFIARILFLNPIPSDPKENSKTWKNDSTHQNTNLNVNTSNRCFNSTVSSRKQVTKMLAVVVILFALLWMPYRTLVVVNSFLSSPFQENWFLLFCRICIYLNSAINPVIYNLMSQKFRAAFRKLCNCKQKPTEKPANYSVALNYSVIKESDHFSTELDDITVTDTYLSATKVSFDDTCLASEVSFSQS
Outline: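 Agonist-mode intracellular calcium readout: kinetic fluorescence over 3 min at 1 s intervals after compound addition to TRHR-HEK293 cells (18 h seeded, 2 h dye-loaded at 37 C). Fifteen concentrations, triplicates.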

[14] = Caspase-3/7 induction in HepG2 cells by small molecules, qHTS cell viability counter screen (AID 1346981); further: series mostly up to about 92 µM; nearly all actives have a fitted effect of over 30% in size
Outline: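 Counter screen for cytotoxicity: HepG2 exposed 16 hr to compounds, then CellTiter-Fluor viability signal (fluorescence, 1 hr reagent incubation).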

[15] = target: Nuclear receptor subfamily 1 group I member 2 (Rattus norvegicus) (UniProt Q9R1A7); assay: Rat pregnane X receptor (rPXR) activation by small molecules, qHTS assay (AID 1346983); details: rPXR luciferase reporter cells, One-Glo luminescence, 24 h; stronger effect = higher value; further: nearly all actives have a fitted effect of over 20% in size
Sequence of Nuclear receptor subfamily 1 group I member 2 (Rattus norvegicus) (Q9R1A7 whole entry, looked up): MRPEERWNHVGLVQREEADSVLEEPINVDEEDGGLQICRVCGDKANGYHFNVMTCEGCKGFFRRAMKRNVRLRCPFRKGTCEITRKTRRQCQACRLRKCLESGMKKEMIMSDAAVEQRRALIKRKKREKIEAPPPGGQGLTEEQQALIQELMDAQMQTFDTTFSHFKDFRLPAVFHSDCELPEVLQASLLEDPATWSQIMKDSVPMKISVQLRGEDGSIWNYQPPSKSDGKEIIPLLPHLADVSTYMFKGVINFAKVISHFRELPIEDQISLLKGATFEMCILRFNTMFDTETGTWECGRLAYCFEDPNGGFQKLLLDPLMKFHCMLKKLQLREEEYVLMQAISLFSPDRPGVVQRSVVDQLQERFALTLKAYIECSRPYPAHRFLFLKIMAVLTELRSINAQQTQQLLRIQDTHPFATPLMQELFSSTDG
Outline: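 Luminescent readout (One-Glo luciferase, 30 min room temperature) followed 24 hr compound treatment at 37 C of rPXR cells plated 2,000 per well and preincubated 5hr; qHTS format with compounds delivered in DMSO.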

Row | Compound | Potency [1] | Potency [2] | Potency [3] | outcome [4] | Potency [5] | Potency [6] | Potency [7] | Potency [8] | Potency [9] | Potency [10] | outcome [11] | Potency [12] | outcome [13] | Potency [14] | max activation [15] | activity change, negative = inhibition [8]
1 | O=c1ccc2ccccc2o1 | inactive | inactive | inactive | inactive | inactive | inactive | inactive | inactive | inactive | 36.3 µM (active) and 31.7 µM (active) and inactive | inactive | inactive | – | – | – | –
2 | NC(N)=NC(=O)c1nc(Cl)c(N)nc1N | – | inactive | inactive | inactive | 69 µM (active) and 50.4 µM (active) and inactive | – | inactive | inactive | inactive | inactive | inactive | inactive | inactive | inactive | – | –
3 | Cc1ccc(S(=O)(=O)NC(=O)NN2CCCCCC2)cc1 | inactive | inactive | inactive | inactive | – | – | – | – | – | – | inactive | – | inactive | – | – | –
4 | OC(Cn1cncn1)(Cn1cncn1)c1ccc(F)cc1F | inactive | – | inactive | inactive | inactive | inactive | 22.7 µM (active) and inactive | – | – | inactive | inactive | – | – | inactive | -1.17% (inactive) | –
5 | O=C(O)C(=O)O | inactive | inactive | inactive | inactive | inactive | – | inactive | 81 µM (active) | inactive | inactive | inactive | inactive | – | inactive | – | -11.9% [at 10.5 µM] (inactive)
6 | NS(=O)(=O)c1cc(C(=O)O)c(NCc2ccco2)cc1Cl | inactive | – | inactive | inactive | inactive | – | – | – | – | – | – | – | inactive | – | – | –
7 | Cn1cc[nH]c1=S | inactive | inactive | inactive | inactive | – | inactive | inactive | inactive | inactive and 71 µM (active) | – | inactive | – | – | inactive | -0.0972% (inactive) | –
8 | CC(C)(Oc1ccc(C2CC2(Cl)Cl)cc1)C(=O)O (centres undefined) | inactive | inactive | inactive | inactive | inactive | inactive | inactive | inactive | 30.5 µM (active) and 22.4 µM (active) and 15.5 µM (active) | inactive | inactive | inactive | – | – | -3.49% (inactive) | –
9 | Cc1cn([C@H]2C[C@H](N=[N+]=[N-])[C@@H](CO)O2)c(=O)[nH]c1=O | 70.8 µM (active) and inactive | inactive | 15.8 µM (active) and inactive | inactive | inactive | inactive | inactive | 41.1 µM (active) and 39.9 µM (active) and inactive | 63.3 µM (active) and inactive | inactive | inactive | inactive | – | inactive | -3.59% (inactive) | –
10 | Nc1ccc(C(=O)O)cc1 | inactive | inactive | inactive | inactive | inactive | inactive | inactive | inactive | inactive | inactive | inactive | inactive | – | inactive | -4.61% (inactive) | –
11 | O=C(O)c1cc(N=Nc2ccc(S(=O)(=O)Nc3ccccn3)cc2)ccc1O | 39.8 µM (active) | inactive | 34.5 µM (active) and 54.5 µM (active) and 26.6 µM (active) | inactive | inactive | inactive | inactive | 56.6 µM (active) and inactive | 14.2 µM (active) and 17.8 µM (active) and 8.71 µM (active) | inactive | inactive | inactive | – | – | -4.4% (inactive) | –
12 | CC(=O)NS(=O)(=O)c1ccc(N)cc1 | inactive | inactive | inactive | inactive | inactive | – | inactive | inactive | – | inactive | inactive | inactive | inactive | – | – | –
13 | N=C(N)c1ccc(OCCCCCOc2ccc(C(=N)N)cc2)cc1 | inactive | inactive | 54.2 µM (active) and inactive | inactive | 68.2 µM (active) and 32.8 µM (active) and inactive | – | – | inactive | – | inactive | – | – | inactive | – | – | –
14 | O=C1NC(=O)c2ccccc21 | inactive | inactive | inactive | inactive | inactive and 31.4 µM (active) | – | inactive | inactive | inactive | inactive | inactive | inactive | – | – | – | –
15 | O=NO | inactive | inactive | inactive | inactive | – | – | – | – | – | – | inactive | – | – | – | – | –
16 | Cc1ccc(C)c(OCCCC(C)(C)C(=O)O)c1 | inactive | inactive | inactive | inactive | inactive | – | inactive | 50.6 µM (active) and 56.4 µM (active) and inactive | 31.9 µM (active) and 35.6 µM (active) and 17.4 µM (active) | 71 µM (active) and inactive | inactive | inactive | – | inactive | – | –
17 | NC(N)=O | 14.1 µM (active) and inactive | inactive | 5.15 µM (active) and inactive | inactive | 9.16 µM (active) and inactive | inactive | inactive | inactive | inactive | inactive | inactive | inactive | – | inactive | -2.71% (inactive) | –
18 | Nc1ccc(O)c(C(=O)O)c1 | inactive | inactive | – | inactive | inactive | – | – | 79 µM (active) and 31.7 µM (active) and inactive | 62.7 µM (active) and 63.3 µM (active) | inactive | inactive | inactive | inactive | – | – | –
